Assay results as given in PubChem BioAssay (EPA / NIEHS).
Active and inactive are the calls of the source. The calls were made as follows: active = hit-call score of the fitted dose curve at least 0.9, where 1 is the maximum; inactive = score below 0.9.

target: Transcription factor Sp1 (Homo sapiens) (UniProt P08047); assay: ATG_Sp1_CIS: Attagene CIS-FACTORIAL HepG2 Assay for human Specificity Protein 1 (Sp1) (AID 2282961); conditions: HepG2 Sp1 cis-reporter transcription, actives raise or lower the signal
Sequence (P08047 whole entry, looked up): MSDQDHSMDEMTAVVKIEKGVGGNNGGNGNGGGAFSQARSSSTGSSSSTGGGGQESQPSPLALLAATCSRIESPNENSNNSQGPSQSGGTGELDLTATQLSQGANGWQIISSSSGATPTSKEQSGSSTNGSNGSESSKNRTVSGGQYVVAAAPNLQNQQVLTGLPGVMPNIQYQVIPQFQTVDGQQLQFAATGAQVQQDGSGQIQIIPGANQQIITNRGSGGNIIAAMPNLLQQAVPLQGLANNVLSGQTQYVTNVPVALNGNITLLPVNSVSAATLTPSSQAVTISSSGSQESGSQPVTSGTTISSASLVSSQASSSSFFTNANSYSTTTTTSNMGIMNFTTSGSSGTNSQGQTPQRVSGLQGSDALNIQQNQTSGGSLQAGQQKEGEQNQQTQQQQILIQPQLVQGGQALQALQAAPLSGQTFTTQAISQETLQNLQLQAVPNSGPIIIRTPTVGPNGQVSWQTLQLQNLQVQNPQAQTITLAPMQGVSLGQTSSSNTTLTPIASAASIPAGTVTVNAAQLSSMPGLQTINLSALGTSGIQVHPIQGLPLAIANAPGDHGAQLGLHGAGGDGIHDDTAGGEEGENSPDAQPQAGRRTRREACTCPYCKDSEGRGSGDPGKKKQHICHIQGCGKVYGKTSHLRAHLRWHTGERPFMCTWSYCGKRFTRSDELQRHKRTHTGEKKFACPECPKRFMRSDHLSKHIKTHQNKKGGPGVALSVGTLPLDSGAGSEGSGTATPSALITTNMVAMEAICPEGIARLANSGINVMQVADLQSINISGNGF
In short: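 Sp1-driven reporter mRNA, read as capillary electrophoresis fluorescence after RT-PCR, in transiently transfected HepG2 cells dosed for 24 h; signal change in either direction relative to DMSO.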

SMILES	outcome
O=C1C(Cl)=C(Cl)C(=O)C(Cl)=C1Cl	inactive
N#CCCCCC#N	inactive
CC1CCC(=O)O1 (stereo not drawn)	inactive
COc1cc(OC)c(OC)cc1C=O	inactive
CC(C)c1ccc(O)cc1	inactive
C[N+](C)(C)CC(=O)[O-]	inactive
CC(C)(c1cc(Cl)c(O)c(Cl)c1)c1cc(Cl)c(O)c(Cl)c1	inactive
O=C(NCNC(=O)NC1C(=O)NC(=O)N1CO)NC1C(=O)NC(=O)N1CO (stereo not drawn)	inactive
[N-]=[N+]=CC(=O)OC[C@H](N)C(=O)O	inactive
COCC(=O)N(c1c(C)cccc1C)N1CCOC1=O	inactive
CC(C)CCCCCCCOP(=O)(Oc1ccccc1)Oc1ccccc1	inactive
CCC1CCC(=O)O1 (stereo not drawn)	inactive
C=COCCCl	inactive
C=CCN(CC=C)C(=O)C(Cl)Cl	inactive
CC[N+](=O)[O-]	inactive
CC(Cc1ccc(C(C)(C)C)cc1)CN1C[C@@H](C)O[C@@H](C)C1 (stereo partly drawn)	inactive
[Cl-].[Cl-].[Cl-].[Yb+3]	inactive
CCOC(=O)N(C)N=O	inactive
O=CNC(N1CCN(C(NC=O)C(Cl)(Cl)Cl)CC1)C(Cl)(Cl)Cl (stereo not drawn)	inactive
CCC[N+](=O)[O-]	inactive

SMILES	outcome
CC(C)(O)C#N	inactive
CC(C)C#N	inactive
S=c1[nH]c2ccccc2[nH]1	inactive
CCCCCc1cc(O)cc(O)c1	inactive
c1ccc(Nc2ccc3ccccc3c2)cc1	inactive
CSc1nc(N=[N+]=[N-])nc(NC(C)C)n1	inactive
CC=Cc1ccc2c(c1)OCO2	inactive
Cc1ccc(OP(=O)(Oc2ccc(C)cc2)Oc2ccc(C)cc2)cc1 (tested in a mixture with another compound)	inactive
ClC1=C(Cl)[C@]2(Cl)[C@@H]3[C@@H](Cl)[C@H](Cl)C[C@@H]3[C@@]1(Cl)C2(Cl)Cl	inactive
O=S(=O)(c1ccccc1)c1ccccc1	inactive
CCC(C)c1cc(C(C)(C)C)cc(-n2nc3ccccc3n2)c1O (stereo not drawn)	inactive
CC1(C)C(=O)NC(=O)NC1=O	inactive
CC(=O)/C=C/c1ccccc1	inactive
c1ccc(P(c2ccccc2)c2ccccc2)cc1	inactive
CCOC(=O)COc1ccc(Cl)cc1Cl	inactive
CCN(CC)C(=S)S	inactive
N#Cc1cccc(C#N)c1	inactive
O=C1Nc2ccc(Cl)cc2C(c2ccccc2)=NC1O (stereo not drawn)	inactive
N#CC(c1ccccc1)c1ccccc1	inactive
C[N+](C)=CCl	inactive

test system: not listed separately; assay: ATG_SREBP_CIS: Attagene CIS-FACTORIAL HepG2 Assay for human Sterol Regulatory Element Binding (SREBP) (AID 2282962); conditions: HepG2 Attagene cis-factorial SREBP reporter, mRNA; actives raise or lower the signal
In short: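 HepG2 cells transiently transfected with multiplexed cis-promoter reporter units sensing endogenous transcription factors; reporter mRNA measured 24 h after dosing by RT-PCR, 6-FAM labeling, HpaI digestion and capillary electrophoresis. Bidirectional fit versus DMSO.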

SMILES	outcome	AC50
O=C1C(Cl)=C(Cl)C(=O)C(Cl)=C1Cl	inactive	
N#CCCCCC#N	inactive	
CC1CCC(=O)O1 (stereo not drawn)	inactive	
COc1cc(OC)c(OC)cc1C=O	inactive	
CC(C)c1ccc(O)cc1	inactive	
C[N+](C)(C)CC(=O)[O-]	inactive	
CC(C)(c1cc(Cl)c(O)c(Cl)c1)c1cc(Cl)c(O)c(Cl)c1	inactive	
COCC(=O)N(c1c(C)cccc1C)N1CCOC1=O	inactive	
CC(C)CCCCCCCOP(=O)(Oc1ccccc1)Oc1ccccc1		27.2 µM (active)
CCC1CCC(=O)O1 (stereo not drawn)	inactive	
C=CCN(CC=C)C(=O)C(Cl)Cl	inactive	
CC[N+](=O)[O-]	inactive	
CC(Cc1ccc(C(C)(C)C)cc1)CN1C[C@@H](C)O[C@@H](C)C1 (stereo partly drawn)	inactive	
CCOC(=O)N(C)N=O	inactive	
CCC[N+](=O)[O-]	inactive	
CC(C)(O)C#N	inactive	
CCCCCc1cc(O)cc(O)c1	inactive	
c1ccc(Nc2ccc3ccccc3c2)cc1	inactive	
CSc1nc(N=[N+]=[N-])nc(NC(C)C)n1	inactive	
CC=Cc1ccc2c(c1)OCO2	inactive	
Cc1ccc(OP(=O)(Oc2ccc(C)cc2)Oc2ccc(C)cc2)cc1 (tested in a mixture with another compound)	inactive	
O=S(=O)(c1ccccc1)c1ccccc1	inactive	
CCC(C)c1cc(C(C)(C)C)cc(-n2nc3ccccc3n2)c1O (stereo not drawn)	inactive	
CC1(C)C(=O)NC(=O)NC1=O	inactive	
N#Cc1cccc(C#N)c1	inactive	
O=C1Nc2ccc(Cl)cc2C(c2ccccc2)=NC1O (stereo not drawn)	inactive	
N#CC(c1ccccc1)c1ccccc1	inactive	
C[N+](C)=CCl	inactive	

target: Signal transducer and activator of transcription 3 (Homo sapiens) (UniProt P40763); assay: ATG_STAT3_CIS: Attagene CIS-FACTORIAL HepG2 Assay for human Signal Transducer and Activator of Transcription 3 (STAT3) (AID 2282963); conditions: HepG2, Attagene cis-factorial STAT3 reporter transcription; actives raise or lower the signal
Sequence (P40763 whole entry, looked up): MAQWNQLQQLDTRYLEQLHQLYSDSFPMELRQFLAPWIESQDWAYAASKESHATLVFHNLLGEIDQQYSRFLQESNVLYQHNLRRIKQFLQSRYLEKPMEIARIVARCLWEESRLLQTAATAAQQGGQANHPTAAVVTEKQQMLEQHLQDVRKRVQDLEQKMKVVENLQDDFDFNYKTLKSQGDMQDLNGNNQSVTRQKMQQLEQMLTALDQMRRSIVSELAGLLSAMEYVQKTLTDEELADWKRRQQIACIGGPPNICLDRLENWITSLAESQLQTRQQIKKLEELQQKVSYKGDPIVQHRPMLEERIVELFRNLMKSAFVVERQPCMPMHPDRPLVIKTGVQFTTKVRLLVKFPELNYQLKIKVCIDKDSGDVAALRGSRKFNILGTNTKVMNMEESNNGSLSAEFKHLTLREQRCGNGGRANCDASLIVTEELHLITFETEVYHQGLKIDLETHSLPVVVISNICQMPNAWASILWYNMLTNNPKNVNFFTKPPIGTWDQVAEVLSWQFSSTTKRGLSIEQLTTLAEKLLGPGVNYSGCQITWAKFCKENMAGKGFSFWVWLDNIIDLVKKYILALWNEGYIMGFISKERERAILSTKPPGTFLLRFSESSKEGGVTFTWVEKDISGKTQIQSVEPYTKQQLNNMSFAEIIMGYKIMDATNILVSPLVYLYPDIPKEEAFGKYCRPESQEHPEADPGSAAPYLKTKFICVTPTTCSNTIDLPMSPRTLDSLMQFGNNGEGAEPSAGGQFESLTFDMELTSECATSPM
In short: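 HepG2 cells transiently transfected with multiple cis-element-driven reporter units report endogenous transcription factor activity. After 24 h compound exposure, reporter mRNA is measured by RT-PCR, 6-FAM labelling, HpaI digestion and capillary electrophoresis. Fitted bidirectionally versus DMSO.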

SMILES	outcome
O=C1C(Cl)=C(Cl)C(=O)C(Cl)=C1Cl	inactive
N#CCCCCC#N	inactive
CC1CCC(=O)O1 (stereo not drawn)	inactive
COc1cc(OC)c(OC)cc1C=O	inactive
CC(C)c1ccc(O)cc1	inactive
C[N+](C)(C)CC(=O)[O-]	inactive
CC(C)(c1cc(Cl)c(O)c(Cl)c1)c1cc(Cl)c(O)c(Cl)c1	inactive
O=C(NCNC(=O)NC1C(=O)NC(=O)N1CO)NC1C(=O)NC(=O)N1CO (stereo not drawn)	inactive
[N-]=[N+]=CC(=O)OC[C@H](N)C(=O)O	inactive
COCC(=O)N(c1c(C)cccc1C)N1CCOC1=O	inactive
CC(C)CCCCCCCOP(=O)(Oc1ccccc1)Oc1ccccc1	inactive
CCC1CCC(=O)O1 (stereo not drawn)	inactive
C=COCCCl	inactive
C=CCN(CC=C)C(=O)C(Cl)Cl	inactive
CC[N+](=O)[O-]	inactive
CC(Cc1ccc(C(C)(C)C)cc1)CN1C[C@@H](C)O[C@@H](C)C1 (stereo partly drawn)	inactive
[Cl-].[Cl-].[Cl-].[Yb+3]	inactive
CCOC(=O)N(C)N=O	inactive
O=CNC(N1CCN(C(NC=O)C(Cl)(Cl)Cl)CC1)C(Cl)(Cl)Cl (stereo not drawn)	inactive
CCC[N+](=O)[O-]	inactive

SMILES	outcome
CC(C)(O)C#N	inactive
CC(C)C#N	inactive
S=c1[nH]c2ccccc2[nH]1	inactive
CCCCCc1cc(O)cc(O)c1	inactive
c1ccc(Nc2ccc3ccccc3c2)cc1	inactive
CSc1nc(N=[N+]=[N-])nc(NC(C)C)n1	inactive
CC=Cc1ccc2c(c1)OCO2	inactive
Cc1ccc(OP(=O)(Oc2ccc(C)cc2)Oc2ccc(C)cc2)cc1 (tested in a mixture with another compound)	inactive
ClC1=C(Cl)[C@]2(Cl)[C@@H]3[C@@H](Cl)[C@H](Cl)C[C@@H]3[C@@]1(Cl)C2(Cl)Cl	inactive
O=S(=O)(c1ccccc1)c1ccccc1	inactive
CCC(C)c1cc(C(C)(C)C)cc(-n2nc3ccccc3n2)c1O (stereo not drawn)	inactive
CC1(C)C(=O)NC(=O)NC1=O	inactive
CC(=O)/C=C/c1ccccc1	inactive
c1ccc(P(c2ccccc2)c2ccccc2)cc1	inactive
CCOC(=O)COc1ccc(Cl)cc1Cl	inactive
CCN(CC)C(=S)S	inactive
N#Cc1cccc(C#N)c1	inactive
O=C1Nc2ccc(Cl)cc2C(c2ccccc2)=NC1O (stereo not drawn)	inactive
N#CC(c1ccccc1)c1ccccc1	inactive
C[N+](C)=CCl	inactive
